# Measured values from PubChem BioAssay.
# Activity calls are given as the source filed them. Unless noted, the rule behind the calls is not given here.
# Experiments:
# [1] = test system: Wnt5a (protein binding on small-molecule microarray); experiment: Wnt5a binders on small-molecule microarray, primary screen, biophysical, 635/667 nm fluorescence (AID 1142); settings: 635 nm fluorescence, higher = more signal;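 note: fluorescence read at 667 nm with signal to noise per printed feature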
# [2] = cell viability in Huh7 cells, primary screen, cytotoxicity control for HCV replication inhibitor project, CellTiter-Glo luminescence, basal, 48 h (AID 1143); settings: Huh7 HCV replicon, higher = more signal, called active from +8 up or from −8 down;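 note: Huh7 hepatoma cells carrying a hepatitis C replication reporter with no stimulus; test concentration not given here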
# [3] = P. aeruginosa biofilm formation inhibitors, primary screen, PAO1 strain, BacTiter-Glo luminescence, LB-PBS (AID 1144); settings: 12 h, higher = more signal
# [4] = CREB reporter modulators without forskolin, primary screen, cell-based, PC12, CRE-LacZ reporter, unstimulated (AID 1145); settings: no forskolin, luminescence, 4.5 h, higher = more signal, called active from +8 up or from −8 down
# [5] = CREB reporter modulators under forskolin, primary screen, cell-based, PC12, CRE-LacZ reporter, forskolin-stimulated (AID 1146); settings: luminescence, 4.5 h, higher = more signal, called active from +8 up or from −8 down;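 note: PC12 cells with 6xCRE LacZ reporter stimulated by forskolin 10 µM; beta-galactosidase reporter signal reflecting CREB driven transcription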
# [6] = molecular target: Streptavidin (Streptomyces avidinii) (UniProt P22629); experiment: streptavidin binders on small-molecule microarray, primary screen, artefact control for SMM compound annotation, biophysical, 635/667 nm fluorescence (AID 1147); settings: streptavidin binding, higher = more signal;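 note: signal reflects streptavidin binding to arrayed compounds as a control protein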
# [7] = small-molecule binders of probe aInhba, primary screen, biochemical, small-molecule microarray, 635/667 nm fluorescence (AID 1148); settings: higher = more signal;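 note: score merges 667nm spot fluorescence with signal-to-noise for antibody binding to printed compounds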
# Torsin-1A (Homo sapiens) [8] = molecular target: Torsin-1A (Homo sapiens) (UniProt O14656); experiment: torsin A binders from cell lysate, primary screen, small-molecule microarray, wild-type, 635/667 nm (AID 1149); settings: COS7 hTOR1A-WT lysate, 635 nm fluorescence, higher = more signal
# Torsin-1A (Homo sapiens) [9] = molecular target: Torsin-1A (Homo sapiens) (UniProt O14656); experiment: small-molecule binders of mutant TOR1A in lysate, primary screen, cell lysate, small-molecule microarray, COS7 lysate, 635/667 nm fluorescence (AID 1150); settings: COS7 hTOR1A mutant lysate, 635 nm fluorescence, higher = more signal;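 note: score pools 667 nm emission and signal to noise measuring lysate protein binding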
# [10] = test system: Sonic hedgehog protein (Shh); experiment: small-molecule binders of Shh protein, primary screen, biochemical, small-molecule microarray, 635/667 nm fluorescence (AID 1151); settings: small-molecule microarray binding, 635 nm fluorescence; higher = more signal;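 note: Shh protein binding to compounds spotted on small-molecule microarray slides; score combines spot fluorescence intensity with signal-to-noise across triplicate slides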
# [11] = E. coli DRC41 culture turbidity changes, primary screen, E. coli filamentation inducer project, strain DRC41, OD650, 48 h (AID 1152);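 note: E. coli MC1000 strain DRC41 lacking acrAB efflux pump and sulA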; settings: E. coli DRC41 (acrAB sulA), higher = more signal, called active from +8 up or from −8 down
# [12] = small-molecule binders of probe aLefty1, primary screen, biochemical, small-molecule microarray, 635/667 nm fluorescence (AID 1153); settings: higher = more signal;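 note: score merges spot fluorescence with signal-to-noise ratio from the scanned slide images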
# [13] = PSAC antagonists in infected red cells, primary screen, cell-based, P. falciparum Indochina, OD700, 1 h (AID 1154); settings: P. falciparum Indochina infected RBC osmotic lysis, higher = more signal, called active from +8 up or from −8 down
# [14] = PSAC antagonists in infected red cells, primary screen, cell-based, P. falciparum Indochina, OD700, 2 h (AID 1155);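 note: lysis reports solute entry through the parasite surface anion channel PSAC; channel blockers reduce lysis of infected cells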; settings: P. falciparum Indochina infected erythrocytes, osmotic lysis OD700; higher = more signal, called active from +8 up or from −8 down
# [15] = osmotic lysis modulators in infected erythrocytes, primary screen, PSAC antagonist project, cell-based, P. falciparum Indochina, OD700, 3 h (AID 1156); settings: higher = more signal, called active from +8 up or from −8 down
# [16] = PSAC antagonists in infected red cells, primary screen, cell-based, P. falciparum Indochina, OD700, 18 h (AID 1157); settings: P. falciparum Indochina infected erythrocytes, osmotic lysis OD700, 18 h; higher = more signal, called active from +8 up or from −8 down
# [17] = modulators of S6 phosphorylation in cells, primary screen, cell-based, A549, cytoblot, luminescence, serum-stimulated (AID 1158); settings: A549 phospho-S6 cytoblot, 5 h, higher = more signal;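 note: serum-stimulated A549 lung adenocarcinoma cells; signal is phosphorylated S6 detected by cytoblot immunostaining with HRP secondary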
# [18] = molecular target: NADPH oxidase 2 (Homo sapiens) (UniProt P04839); experiment: NOX2-dependent H2O2 signal modulators, primary screen, NOX inhibitor project, cell-based, HEK293-NOX2, PMA-stimulated, Amplex Red fluorescence (AID 1159); settings: 45 min, higher = more signal, called active from +8 up or from −8 down; note: test concentration not given here
# [19] = molecular target: NADPH oxidase 4 (Homo sapiens) (UniProt Q9NPH5); experiment: NOX4-dependent H2O2 signal modulators, primary screen, NOX inhibitor project, cell-based, HEK293-NOX4, tetracycline-induced, Amplex Red fluorescence (AID 1160); settings: 45 min, higher = more signal, called active from +8 up or from −8 down
# [20] = molecular target: NADPH oxidase 5 (Homo sapiens) (UniProt Q96PH1); experiment: NOX5-dependent H2O2 signal modulators, primary screen, NOX inhibitor project, cell-based, HEK293-NOX5, Amplex Red fluorescence (AID 1161); settings: HEK293-NOX5, ionomycin, 45 min, higher = more signal
# Chain of NADPH oxidase 5 (Homo sapiens) (Q96PH1 whole entry, looked up): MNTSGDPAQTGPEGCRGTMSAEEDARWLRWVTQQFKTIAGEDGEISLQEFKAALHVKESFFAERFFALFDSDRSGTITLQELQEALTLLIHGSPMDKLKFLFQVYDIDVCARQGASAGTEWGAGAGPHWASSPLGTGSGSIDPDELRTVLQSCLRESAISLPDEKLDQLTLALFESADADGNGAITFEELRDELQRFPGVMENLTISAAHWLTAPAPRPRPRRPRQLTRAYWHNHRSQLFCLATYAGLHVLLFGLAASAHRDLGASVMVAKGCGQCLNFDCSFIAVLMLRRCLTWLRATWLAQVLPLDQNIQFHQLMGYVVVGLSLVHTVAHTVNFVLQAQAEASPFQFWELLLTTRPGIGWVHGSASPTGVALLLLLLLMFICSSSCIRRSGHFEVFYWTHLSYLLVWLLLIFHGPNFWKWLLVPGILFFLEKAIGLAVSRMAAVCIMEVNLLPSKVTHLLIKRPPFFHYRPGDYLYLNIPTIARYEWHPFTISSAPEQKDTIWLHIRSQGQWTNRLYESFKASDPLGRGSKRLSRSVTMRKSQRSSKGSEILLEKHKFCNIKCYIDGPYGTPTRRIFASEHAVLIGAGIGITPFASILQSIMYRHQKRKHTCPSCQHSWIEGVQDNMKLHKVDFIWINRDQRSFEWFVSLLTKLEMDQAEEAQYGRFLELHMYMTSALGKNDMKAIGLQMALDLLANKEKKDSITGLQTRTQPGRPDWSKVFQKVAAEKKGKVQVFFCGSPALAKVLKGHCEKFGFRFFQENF
# Chain of NADPH oxidase 4 (Homo sapiens) (Q9NPH5 whole entry, looked up): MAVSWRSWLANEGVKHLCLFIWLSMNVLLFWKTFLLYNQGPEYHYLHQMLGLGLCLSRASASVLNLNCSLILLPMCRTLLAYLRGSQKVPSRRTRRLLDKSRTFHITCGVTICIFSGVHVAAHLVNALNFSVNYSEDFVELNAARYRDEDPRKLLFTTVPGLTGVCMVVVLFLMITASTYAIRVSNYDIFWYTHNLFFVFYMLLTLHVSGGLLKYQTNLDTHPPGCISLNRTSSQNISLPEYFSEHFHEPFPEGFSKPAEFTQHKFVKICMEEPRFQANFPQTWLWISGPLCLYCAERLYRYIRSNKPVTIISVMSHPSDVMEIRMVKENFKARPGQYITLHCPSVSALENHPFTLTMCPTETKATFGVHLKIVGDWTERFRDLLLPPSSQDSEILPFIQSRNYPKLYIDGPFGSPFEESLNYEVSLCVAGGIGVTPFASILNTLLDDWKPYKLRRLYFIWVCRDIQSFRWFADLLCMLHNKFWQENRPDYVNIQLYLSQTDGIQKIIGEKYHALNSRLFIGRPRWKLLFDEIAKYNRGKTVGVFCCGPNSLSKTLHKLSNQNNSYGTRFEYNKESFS
# Chain of Torsin-1A (Homo sapiens) (O14656 whole entry, looked up): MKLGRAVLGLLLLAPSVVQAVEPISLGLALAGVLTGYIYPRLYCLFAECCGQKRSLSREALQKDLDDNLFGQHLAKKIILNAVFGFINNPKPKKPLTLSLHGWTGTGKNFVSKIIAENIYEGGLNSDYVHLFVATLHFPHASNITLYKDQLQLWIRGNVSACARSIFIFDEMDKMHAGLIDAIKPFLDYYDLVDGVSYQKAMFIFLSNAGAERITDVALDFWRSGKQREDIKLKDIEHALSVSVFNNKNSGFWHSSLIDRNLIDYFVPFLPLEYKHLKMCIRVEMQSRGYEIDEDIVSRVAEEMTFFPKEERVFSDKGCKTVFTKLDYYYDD
# Chain of NADPH oxidase 2 (Homo sapiens) (P04839 whole entry, looked up): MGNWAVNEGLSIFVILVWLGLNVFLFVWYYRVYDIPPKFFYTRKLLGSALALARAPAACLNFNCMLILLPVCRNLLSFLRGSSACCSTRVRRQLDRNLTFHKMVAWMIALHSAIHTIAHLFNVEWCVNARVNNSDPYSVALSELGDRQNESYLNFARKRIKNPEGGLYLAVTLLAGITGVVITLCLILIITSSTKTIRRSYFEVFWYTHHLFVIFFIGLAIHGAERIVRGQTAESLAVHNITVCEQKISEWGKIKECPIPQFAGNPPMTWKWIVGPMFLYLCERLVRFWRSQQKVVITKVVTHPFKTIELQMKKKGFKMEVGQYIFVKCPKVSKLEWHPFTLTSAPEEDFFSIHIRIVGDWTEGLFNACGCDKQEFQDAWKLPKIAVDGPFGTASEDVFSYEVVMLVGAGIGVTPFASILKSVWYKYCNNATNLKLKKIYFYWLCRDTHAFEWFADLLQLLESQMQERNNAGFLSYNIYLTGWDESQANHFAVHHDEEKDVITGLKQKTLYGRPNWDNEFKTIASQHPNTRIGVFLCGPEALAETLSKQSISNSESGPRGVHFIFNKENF
# Chain of Streptavidin (Streptomyces avidinii) (P22629 whole entry, looked up): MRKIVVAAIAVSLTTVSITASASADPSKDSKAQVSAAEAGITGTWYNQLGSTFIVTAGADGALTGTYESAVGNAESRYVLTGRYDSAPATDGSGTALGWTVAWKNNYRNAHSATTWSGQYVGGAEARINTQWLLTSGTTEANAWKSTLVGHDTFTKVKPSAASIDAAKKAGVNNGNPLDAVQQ
SMILES,composite z-score [1],z-score [2],z-score [3],z-score [4],z-score [5],composite z-score [6],composite z-score [7],composite z-score (Torsin-1A (Homo sapiens) [8]),composite z-score (Torsin-1A (Homo sapiens) [9]),composite z-score [10],z-score [11],composite z-score [12],z-score [13],z-score [14],z-score [15],z-score [16],z-score [17],z-score [18],z-score [19],z-score [20]
C=CCOC(=O)[C@@H]1[C@H]2C(=O)O[C@H](c3ccccc3)[C@H](c3ccccc3)N2[C@H](c2ccc(OCCOC(=O)[C@H]3C[C@H]4C(=O)NCC(=O)N4[C@H]3c3cccc(OCCO)c3)cc2)[C@@]12C(=O)Nc1ccc(I)cc12,0.569,-0.357 (inactive),-0.71 (inactive),-0.264 (inactive),-0.0891 (inactive),0.808,0.0228,0.724,0.702,1.88,-0.27 (inactive),0.248,1.5 (inactive),1.56 (inactive),1.06 (inactive),1.26 (inactive),0.117,1.54 (inactive),0.436 (inactive),1.55
CCOC(=O)C[C@H]1[C@H](OC(=O)c2cc3ccccc3oc2=O)[C@@H](NC(=O)CC(C)C)c2cc(OCCCO)ccc2N1C(=O)Cc1ccc(OC)cc1,0.221,-0.387 (inactive),1.19 (inactive),1.02 (inactive),-0.505 (inactive),0.0665,-0.128,-0.0652,0.304,0.97,-0.752 (inactive),-0.193,5.95 (inactive),0.711 (inactive),0.863 (inactive),0.5 (inactive),-0.0561,0.166 (inactive),0.381 (inactive),1.38
COc1cc(C(O)C2C=CC3C(=O)N(c4ccccc4)C(=O)C3N2Nc2ccccc2)cc(OC)c1OC (stereo not given),0.575,-0.685 (inactive),-0.983 (inactive),-0.322 (inactive),0.226 (inactive),1.39,0.38,-0.327,-0.0996,-0.277,-0.915 (inactive),0.501,26.2 (active),12.1 (active),1.18 (inactive),1.73 (inactive),-0.817,-1.61 (inactive),-3.49 (inactive),-3.2
O=C1C2C=CC(C(O)c3cccs3)N(Nc3ccc([N+](=O)[O-])cc3)C2C(=O)N1c1ccccc1 (stereo not given),0.0001,0.0886 (inactive),0.461 (inactive),-0.685 (inactive),-0.275 (inactive),0.46,-0.0791,-0.236,0.303,-0.441,-0.46 (inactive),-0.105,8.61 (active),1.43 (inactive),1.75 (inactive),0.753 (inactive),-0.772,-0.437 (inactive),-2.75 (inactive),-1.55
